# Measurements: the supplement of paper PMC8728848
# This excerpt belongs to a sample that is enriched for the strongest signals.
# B1: Epa23 (Candida glabrata) (protein)
# chain: MGSSHHHHHHSSGLVPRGSHMIPNPFEGTINNFPSGCSPNHGLYNRGLTMELYNYSYIHPQSIQSYFNTSTLKKMEKGQCWDPSYLDVNYPRTGYKTHNRFAKVNGIDGILDFEFNPTRSCVPSKGQLPQNYNYPLQFTLSNFTMLLYGYFKPKVTAKHTFTIFADDLLFLNFGAGNAFDCCQQQDTIDDFGNYQAYALWGSDTQQNTLTVNLDANIYYPIRMFYNNRDFKGALNMYFTTDESNTKINDFSGYLFNIPDSSEGCPAHISYETECGNVSG
# Legend:
# Assay in all cases: glycan array binding signal (z-score within array); higher = stronger binding
# Conditions in all cases: glycan notation: IUPAC condensed, linker removed
# Gal6S(b1-4)GlcNAc6S = biological target: Gal6S(b1-4)GlcNAc6S
# Procedure, shortened: (§1)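 Negative Z-scores can be read as non-binding. The Z-score is calculated within each array and then averaged across arrays of one protein sequence at different concentrations or buffers and across linkers. Arrays, 3228 in all, were curated from the Consortium for Functional Glycomics database and kept only where the protein sequence was available.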
# [1] = biological target: GalNAc(a1-3)GalNAc(b1-3)Gal(a1-4)Gal(b1-4)Glc
# Procedure, shortened: as §1
# GalNAc(b1-4)GlcNAc = biological target: GalNAc(b1-4)GlcNAc
# Procedure, shortened: as §1
# [2] = biological target: Glc(a1-6)Glc(a1-6)Glc(a1-6)Glc
# Procedure, shortened: as §1
# [3] = biological target: GlcNAc(b1-2)[GlcNAc(b1-4)]Man(a1-3)[GlcNAc(b1-2)Man(a1-6)]Man(b1-4)GlcNAc(b1-4)GlcNAc
# Procedure, shortened: as §1
# [4] = biological target: GlcNAc(b1-3)Gal(b1-4)GlcNAc(b1-2)Man(a1-3)[GlcNAc(b1-3)Gal(b1-4)GlcNAc(b1-2)Man(a1-6)]Man(b1-4)GlcNAc(b1-4)[Fuc(a1-6)]GlcNAc
# Procedure, shortened: as §1
# [5] = biological target: GlcNAc(b1-3)Gal(b1-4)GlcNAc(b1-3)Gal(b1-4)GlcNAc(b1-2)Man(a1-3)[GlcNAc(b1-3)Gal(b1-4)GlcNAc(b1-3)Gal(b1-4)GlcNAc(b1-2)Man(a1-6)]Man(b1-4)GlcNAc(b1-4)[Fuc(a1-6)]GlcNAc
# Procedure, shortened: as §1
# [6] = biological target: GlcNAc(b1-3)Gal(b1-4)GlcNAc(b1-3)Gal(b1-4)GlcNAc(b1-2)[GlcNAc(b1-3)Gal(b1-4)GlcNAc(b1-3)Gal(b1-4)GlcNAc(b1-6)]Man(a1-6)[GlcNAc(b1-3)Gal(b1-4)GlcNAc(b1-3)Gal(b1-4)GlcNAc(b1-2)Man(a1-3)]Man(b1-4)GlcNAc(b1-4)[Fuc(a1-6)]GlcNAc
# Procedure, shortened: as §1
# GlcNAc(b1-3)GalNAc = biological target: GlcNAc(b1-3)GalNAc
# Procedure, shortened: as §1
# Kdn(a2-3)Gal(b1-4)Glc = biological target: Kdn(a2-3)Gal(b1-4)Glc
# Procedure, shortened: as §1
# [7] = biological target: Man(a1-2)Man(a1-3)[Man(a1-2)Man(a1-6)]Man(a1-6)[Man(a1-2)Man(a1-2)Man(a1-3)]Man
# Procedure, shortened: as §1
# [8] = biological target: Man(a1-3)[Man(a1-6)]Man(a1-6)[Man(a1-2)Man(a1-3)]Man(b1-4)GlcNAc(b1-4)GlcNAc
# Procedure, shortened: as §1
# [9] = biological target: Man(a1-3)[Man(a1-6)]Man(a1-6)[Man(a1-3)]Man
# Procedure, shortened: as §1
# [10] = biological target: Neu5Ac(a2-3)Gal(b1-3)GalNAc(b1-4)[Neu5Ac(a2-3)]Gal(b1-4)Glc
# Procedure, shortened: as §1
# [11] = biological target: Neu5Ac(a2-3)Gal(b1-3)GalNAc6S
# Procedure, shortened: as §1
# [12] = biological target: Neu5Ac(a2-3)Gal(b1-3)[Fuc(a1-4)]GlcNAc
# Procedure, shortened: as §1
# [13] = biological target: Neu5Ac(a2-3)Gal(b1-4)GlcNAc(b1-2)Man(a1-3)[Neu5Ac(a2-3)Gal(b1-4)GlcNAc(b1-2)Man(a1-6)]Man(b1-4)GlcNAc(b1-4)GlcNAc
# Procedure, shortened: as §1
# [14] = biological target: Neu5Ac(a2-3)Gal(b1-4)GlcNAc(b1-2)[Neu5Ac(a2-3)Gal(b1-4)GlcNAc(b1-4)]Man(a1-3)[GlcNAc(b1-4)][Neu5Ac(a2-3)Gal(b1-4)GlcNAc(b1-4)Man(a1-6)]Man(b1-4)GlcNAc(b1-4)GlcNAc
# Procedure, shortened: as §1
# [15] = biological target: Neu5Ac(a2-3)Gal(b1-4)[Fuc(a1-3)]GlcNAc(b1-3)Gal(b1-4)GlcNAc
# Procedure, shortened: as §1
# [16] = biological target: Neu5Ac(a2-3)[GalNAc(b1-4)]Gal(b1-4)GlcNAc
# Procedure, shortened: as §1
# [17] = biological target: Neu5Ac(a2-6)Gal(b1-4)GlcNAc(b1-6)[Gal(b1-3)GlcNAc(b1-3)]Gal(b1-4)Glc
# Procedure, shortened: as §1
# [18] = biological target: Neu5Ac(a2-8)Neu5Ac(a2-3)[GalNAc(b1-4)]Gal(b1-4)Glc
# Procedure, shortened: as §1
# [19] = biological target: Neu5Ac9Ac(a2-3)Gal(b1-4)GlcNAc
# Procedure, shortened: as §1
# [20] = biological target: Neu5Ac9Ac(a2-6)Gal(b1-4)GlcNAc
# Procedure, shortened: as §1
# [21] = biological target: Neu5Gc(a2-3)Gal(b1-4)GlcNAc
# Procedure, shortened: as §1
# [22] = biological target: Neu5Gc(a2-8)Neu5Gc(a2-3)Gal(b1-4)GlcNAc
# Procedure, shortened: as §1
# [23] = biological target: Neu5Gc(b2-6)Gal(b1-4)GlcNAc
# Procedure, shortened: as §1
binder,measurement,setting,value
B1,glycan array binding signal (z-score),Gal6S(b1-4)GlcNAc6S,13.5
same,glycan array binding signal (z-score),[1],-0.137
same,glycan array binding signal (z-score),GalNAc(b1-4)GlcNAc,-0.168
same,glycan array binding signal (z-score),[2],-0.278
same,glycan array binding signal (z-score),[3],-0.21
same,glycan array binding signal (z-score),[4],-0.199
same,glycan array binding signal (z-score),[5],-0.176
same,glycan array binding signal (z-score),[6],-0.093
same,glycan array binding signal (z-score),GlcNAc(b1-3)GalNAc,-0.243
same,glycan array binding signal (z-score),Kdn(a2-3)Gal(b1-4)Glc,-0.263
same,glycan array binding signal (z-score),[7],-0.233
same,glycan array binding signal (z-score),[8],-0.22
same,glycan array binding signal (z-score),[9],-0.232
same,glycan array binding signal (z-score),[10],-0.24
same,glycan array binding signal (z-score),[11],-0.246
same,glycan array binding signal (z-score),[12],-0.296
same,glycan array binding signal (z-score),[13],-0.249
same,glycan array binding signal (z-score),[14],-0.243
same,glycan array binding signal (z-score),[15],-0.288
same,glycan array binding signal (z-score),[16],-0.198
same,glycan array binding signal (z-score),[17],-0.13
same,glycan array binding signal (z-score),[18],-0.297
same,glycan array binding signal (z-score),[19],-0.225
same,glycan array binding signal (z-score),[20],-0.239
same,glycan array binding signal (z-score),[21],-0.274
same,glycan array binding signal (z-score),[22],-0.215
same,glycan array binding signal (z-score),[23],-0.194
